Calls of active or inactive are those of the source. Unless noted, no rule for the calls is given here.
Legend:
[1] = compounds binding Alexa647 anti-His antibody – biochemical, small-molecule microarray, 635 nm fluorescence, artefact control for SMM control protein annotation, primary screen (AID 1128); settings: higher = more signal;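 also: score merges feature fluorescence with signal-to-noise for each printed compound spot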
[2] = tested on: Human papillomavirus type 1a E7 protein (residues 1-88); assay: HPV1a E7 small-molecule binders, primary screen, biochemical, small-molecule microarray, residues 1-88, 635 nm (AID 1129); settings: small-molecule microarray binding, fluorescence 635 nm; higher = more signal
[3] = biological target: Focal adhesion kinase 1 (Homo sapiens) (UniProt Q05397); assay: PTK2 protein binding on printed compound slides – biochemical, small-molecule microarray, 635/667 nm fluorescence, BSA, DTT, primary screen (AID 1130); settings: 635 nm fluorescence, higher = more signal;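 also: composite of spot emission at 667 nm and signal to noise over triplicate slides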
Sequence of Focal adhesion kinase 1 (Homo sapiens) (Q05397 whole entry, looked up): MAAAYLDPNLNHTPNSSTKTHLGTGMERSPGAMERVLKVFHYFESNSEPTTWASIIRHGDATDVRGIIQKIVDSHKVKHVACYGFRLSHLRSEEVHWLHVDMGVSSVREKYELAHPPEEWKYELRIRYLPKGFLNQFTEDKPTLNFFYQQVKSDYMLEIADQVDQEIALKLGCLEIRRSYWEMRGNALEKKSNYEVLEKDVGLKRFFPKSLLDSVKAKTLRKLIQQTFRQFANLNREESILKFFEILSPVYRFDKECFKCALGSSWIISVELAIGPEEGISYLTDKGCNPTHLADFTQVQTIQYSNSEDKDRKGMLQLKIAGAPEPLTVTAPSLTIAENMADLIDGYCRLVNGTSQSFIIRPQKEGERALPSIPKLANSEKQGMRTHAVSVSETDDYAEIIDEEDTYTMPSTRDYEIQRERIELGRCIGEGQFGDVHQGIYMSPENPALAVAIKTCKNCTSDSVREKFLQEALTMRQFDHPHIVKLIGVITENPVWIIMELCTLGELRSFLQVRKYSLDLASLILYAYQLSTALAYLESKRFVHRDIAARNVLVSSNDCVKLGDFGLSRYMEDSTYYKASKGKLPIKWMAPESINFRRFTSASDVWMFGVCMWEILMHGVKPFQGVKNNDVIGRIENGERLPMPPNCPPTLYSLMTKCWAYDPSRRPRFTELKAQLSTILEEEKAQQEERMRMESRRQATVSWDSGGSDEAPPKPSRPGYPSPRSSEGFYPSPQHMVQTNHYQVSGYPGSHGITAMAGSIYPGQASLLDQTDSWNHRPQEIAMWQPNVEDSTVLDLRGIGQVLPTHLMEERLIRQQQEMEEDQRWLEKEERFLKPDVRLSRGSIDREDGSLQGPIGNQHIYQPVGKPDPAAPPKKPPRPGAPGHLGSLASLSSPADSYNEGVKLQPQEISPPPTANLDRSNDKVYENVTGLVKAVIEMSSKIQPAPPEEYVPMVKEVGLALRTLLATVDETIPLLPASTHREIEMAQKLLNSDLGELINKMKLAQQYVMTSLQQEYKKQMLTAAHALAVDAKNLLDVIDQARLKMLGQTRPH

[4] = tested on: Fibrinogen (Alexa647-labelled); assay: Alexa647-fibrinogen binding to printed small molecules – biochemical, small-molecule microarray, 635/667 nm fluorescence, artefact control for SMM control-protein annotation, profiling panel (AID 1131); settings: fibrinogen-A647 binding fluorescence, higher = more signal;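 also: z-score merges 667 nm fluorescence with per-spot signal-to-noise over triplicate slides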
[5] = biological target: Follistatin (Homo sapiens) (UniProt P19883); assay: FST protein binding to printed compounds – biochemical, small-molecule microarray, 635/667 nm fluorescence, primary screen (AID 1132); settings: 635 nm fluorescence, higher = more signal
Sequence of Follistatin (Homo sapiens) (P19883 whole entry, looked up): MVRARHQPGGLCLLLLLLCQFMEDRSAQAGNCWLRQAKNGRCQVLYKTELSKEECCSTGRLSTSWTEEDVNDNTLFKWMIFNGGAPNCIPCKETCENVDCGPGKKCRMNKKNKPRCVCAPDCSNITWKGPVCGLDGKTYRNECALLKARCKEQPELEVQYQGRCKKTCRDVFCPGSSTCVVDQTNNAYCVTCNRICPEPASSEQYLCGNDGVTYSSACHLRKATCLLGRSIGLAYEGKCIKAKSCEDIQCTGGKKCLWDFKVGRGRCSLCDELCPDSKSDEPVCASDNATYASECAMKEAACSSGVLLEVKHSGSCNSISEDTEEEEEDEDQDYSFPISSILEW

[6] = biological target: Fibroblast growth factor 2 (Homo sapiens) (UniProt P09038); assay: basic fibroblast growth factor binding to printed compounds – biochemical, small-molecule microarray, 635/667 nm fluorescence, primary screen (AID 1133); settings: FGF2, fluorescence 635/667, higher = more signal
Sequence of Fibroblast growth factor 2 (Homo sapiens) (P09038 whole entry, looked up): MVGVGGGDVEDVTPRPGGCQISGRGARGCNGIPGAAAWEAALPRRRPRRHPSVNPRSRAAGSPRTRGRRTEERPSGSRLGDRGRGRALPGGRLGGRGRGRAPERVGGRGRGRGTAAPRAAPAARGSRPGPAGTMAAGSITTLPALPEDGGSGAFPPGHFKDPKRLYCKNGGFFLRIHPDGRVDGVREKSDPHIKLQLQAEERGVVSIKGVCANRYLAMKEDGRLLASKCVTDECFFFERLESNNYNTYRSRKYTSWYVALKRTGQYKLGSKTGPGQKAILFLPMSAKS

[7] = JC-1 mitochondrial potential readout, lung cancer cells – cell-based, A549, JC-1 fluorescence, basal, 24 h, 100 nL, profiling panel (AID 1138); settings: higher = more signal;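 also: A549 lung adenocarcinoma cells under basal conditions with no added stimulus; test concentration not given here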
[8] = tested on: Lefty1; assay: Lefty1 protein binding to printed compounds – biochemical, small-molecule microarray, 635/667 nm fluorescence, primary screen (AID 1139); settings: fluorescence 635/667, higher = more signal
[9] = tested on: wheat germ agglutinin (Triticum aestivum), Alexa647-labelled; assay: Alexa647-WGA lectin binding to printed small molecules – biochemical, small-molecule microarray, 635/667 nm fluorescence, artefact control for SMM control-protein annotation, profiling panel (AID 1140); settings: WGA-A647 binding, 635 nm fluorescence, higher = more signal;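 also: score merges 667 nm feature emission with signal to noise over triplicate slides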
[10] = biological target: Luciferin 4-monooxygenase (Photinus pyralis) (UniProt P08659); assay: inhibition of purified Photinus pyralis luciferase – biochemical, luminescence, purified enzyme, 2006 set, primary screen (AID 1141); settings: purified firefly luciferase, SteadyGlo luminescence, 30 min; higher = more signal, called active from +8 up or from −8 down;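 also: cell-free assay with purified firefly luciferase at 100 ng per well in PBS; test concentration not given here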
Sequence of Luciferin 4-monooxygenase (Photinus pyralis) (P08659 whole entry, looked up): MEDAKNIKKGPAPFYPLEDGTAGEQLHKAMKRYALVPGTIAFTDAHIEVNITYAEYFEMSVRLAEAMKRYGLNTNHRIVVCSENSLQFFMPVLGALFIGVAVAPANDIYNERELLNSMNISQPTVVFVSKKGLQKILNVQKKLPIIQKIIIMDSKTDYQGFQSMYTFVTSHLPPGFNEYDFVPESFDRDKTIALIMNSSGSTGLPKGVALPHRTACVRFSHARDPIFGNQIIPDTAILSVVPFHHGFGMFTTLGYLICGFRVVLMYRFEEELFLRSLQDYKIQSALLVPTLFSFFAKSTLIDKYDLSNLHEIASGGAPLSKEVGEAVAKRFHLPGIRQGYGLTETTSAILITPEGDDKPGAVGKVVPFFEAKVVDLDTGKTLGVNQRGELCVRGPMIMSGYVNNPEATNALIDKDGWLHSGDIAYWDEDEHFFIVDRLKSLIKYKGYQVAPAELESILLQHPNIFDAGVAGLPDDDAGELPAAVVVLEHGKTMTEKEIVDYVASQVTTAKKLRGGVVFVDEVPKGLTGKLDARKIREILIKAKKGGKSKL

[11] = tested on: Wnt5a (protein binding on small-molecule microarray); assay: small molecules binding Wnt5a protein – biophysical, small-molecule microarray, 635/667 nm fluorescence, primary screen (AID 1142); settings: 635 nm fluorescence, higher = more signal;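 also: fluorescence read at 667 nm with signal to noise per printed feature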
[12] = ATP-based viability of Huh7 replicon cells – cell-based, CellTiter-Glo luminescence, basal, 48 h, cytotoxicity control for HCV replication inhibitor project, primary screen (AID 1143); settings: higher = more signal, called active from +8 up or from −8 down;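 also: Huh7 hepatoma cells carrying a hepatitis C replication reporter with no stimulus; test concentration not given here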
[13] = Pseudomonas biofilm growth suppression – PAO1 strain, BacTiter-Glo luminescence, LB-PBS, primary screen (AID 1144); settings: P. aeruginosa PAO1 biofilm, 12 h, higher = more signal
[14] = basal CRE-LacZ reporter activity in PC12 – cell-based, unstimulated, primary screen (AID 1145); settings: no forskolin, luminescence, 4.5 h, higher = more signal, called active from +8 up or from −8 down
[15] = forskolin-driven CRE-LacZ activity in PC12 – cell-based, CRE-LacZ reporter, forskolin-stimulated, primary screen (AID 1146); settings: luminescence, 4.5 h, higher = more signal, called active from +8 up or from −8 down;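 also: PC12 cells with 6xCRE LacZ reporter stimulated by forskolin 10 µM; beta-galactosidase reporter signal reflecting CREB driven transcription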
[16] = biological target: Streptavidin (Streptomyces avidinii) (UniProt P22629); assay: compounds binding control protein streptavidin – biophysical, small-molecule microarray, 635/667 nm fluorescence, artefact control for SMM compound annotation, primary screen (AID 1147); settings: higher = more signal;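 also: signal reflects streptavidin binding to arrayed compounds as a control protein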
Sequence of Streptavidin (Streptomyces avidinii) (P22629 whole entry, looked up): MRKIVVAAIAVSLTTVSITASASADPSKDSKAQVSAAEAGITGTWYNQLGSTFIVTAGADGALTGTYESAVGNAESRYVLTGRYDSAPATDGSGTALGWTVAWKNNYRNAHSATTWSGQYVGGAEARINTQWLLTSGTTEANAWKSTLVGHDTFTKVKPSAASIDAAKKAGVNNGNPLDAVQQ

[17] = probe aInhba binding on compound microarray – biochemical, small-molecule microarray, 635/667 nm fluorescence, primary screen (AID 1148); settings: higher = more signal;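 also: score merges 667nm spot fluorescence with signal-to-noise for antibody binding to printed compounds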
[18] = biological target: Torsin-1A (Homo sapiens) (UniProt O14656); assay: TOR1A wild-type binding on microarray – cell lysate, small-molecule microarray, lysate, 635/667 nm, primary screen (AID 1149); settings: COS7 hTOR1A-WT lysate, 635 nm fluorescence, higher = more signal
Sequence of Torsin-1A (Homo sapiens) (O14656 whole entry, looked up): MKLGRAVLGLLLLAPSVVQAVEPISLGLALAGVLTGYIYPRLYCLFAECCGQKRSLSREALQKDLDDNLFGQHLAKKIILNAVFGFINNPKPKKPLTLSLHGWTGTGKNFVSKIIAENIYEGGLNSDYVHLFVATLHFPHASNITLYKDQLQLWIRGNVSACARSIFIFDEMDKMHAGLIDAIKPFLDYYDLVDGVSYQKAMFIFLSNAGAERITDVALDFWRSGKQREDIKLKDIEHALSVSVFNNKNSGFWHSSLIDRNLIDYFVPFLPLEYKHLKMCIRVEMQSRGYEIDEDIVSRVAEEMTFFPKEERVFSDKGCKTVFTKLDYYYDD

[19] = biological target: Torsin-1A (Homo sapiens) (UniProt O14656); assay: torsin A mutant lysate binding on microarrays – cell lysate, small-molecule microarray, COS7 lysate, 635/667 nm fluorescence, primary screen (AID 1150); settings: COS7 hTOR1A mutant lysate, 635 nm fluorescence, higher = more signal;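 also: score pools 667 nm emission and signal to noise measuring lysate protein binding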
[20] = tested on: Sonic hedgehog protein (Shh); assay: Sonic hedgehog microarray binding compounds – biochemical, small-molecule microarray, 635/667 nm fluorescence, primary screen (AID 1151); settings: 635 nm fluorescence, higher = more signal;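 also: Shh protein binding to compounds spotted on small-molecule microarray slides; score combines spot fluorescence intensity with signal-to-noise across triplicate slides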

Structure (SMILES)	composite z-score [1]	composite z-score [2]	composite z-score [3]	composite z-score [4]	composite z-score [5]	composite z-score [6]	z-score [7]	composite z-score [8]	composite z-score [9]	z-score [10]	composite z-score [11]	z-score [12]	z-score [13]	z-score [14]	z-score [15]	composite z-score [16]	composite z-score [17]	composite z-score [18]	composite z-score [19]	composite z-score [20]
O=C1C[C@@H](O)[C@@H](O)[C@@H]2[C@@H]3C(=O)N(c4cccc(Oc5ccccc5)c4)C(=O)[C@@H]3CC[C@@H]12	0.161	0.783	0.35	0.725	0.91	0.679	0.844	0.661	0.428	-0.44 (inactive)	0.111	-0.146 (inactive)	1.27 (inactive)	1.24 (inactive)	0.061 (inactive)	0.251	0.0227	0.446	0.463	0.521
O=C1O[C@@H](c2ccccc2)[C@@H](c2ccccc2)N2[C@@H](c3ccccc3OCCO)[C@]3(C(=O)Nc4ccc(C#CCCO)cc43)[C@@H](C(=O)O)[C@H]12	2.14	1.18	0.459	0.923	0.89	0.598	-0.406	1.37	0.365	-0.703 (inactive)	0.44	-5.04 (inactive)	-0.923 (inactive)	-0.465 (inactive)	1.6 (inactive)	0.618	1.43	0.536	0.925	0.517
Cc1cc2c(c(=O)o1)[C@H](O)[C@H]1O[C@H]1C2=O	-0.633	-1.07	-0.21	-0.236	0.429	0.126	-1.23	-0.32	-0.137	-0.0074 (inactive)	-0.218	-2.97 (inactive)	1.6 (inactive)	-1.06 (inactive)	2.18 (inactive)	0.0061	-0.209	0.284	0.46	1.5
C=CC[C@@H]1C=C[C@H](ON=Cc2ccc(C(=O)N3[C@H](c4ccc(C)cc4)[C@@H](C)CC[C@H]3C(=O)OC)cc2)[C@@H](CO)O1	-0.672	0.973	0.181	0.302	0.333	0.646	-0.154	0.387	0.0608	1.27 (inactive)	0.14	-1.33 (inactive)	0.694 (inactive)	3.89 (inactive)	0.062 (inactive)	-0.161	-0.0791	-0.0434	0.0034	0.68
